The nature of the test: Staphylococcus aureus RN4220 growth blockers – two temperatures, LtaS inhibitor project, primary screen (AID 720641). To be noted: S. aureus RN4220 growth, OD600, 20 h, 42 °C, stronger effect = lower value.

This note sets out measurements from PubChem BioAssay AID720641 (ICCB-Longwood Screening Facility, Harvard Medical School, 2013).

The structures appear in SMILES notation. Hit rate of the full screen: of about 170,000 compounds, about 900 (0.53%) were called active.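 The calls were made as follows: active = relative growth at most 50% at the other temperature and 20+ points below 30 °C, or under 10% at both; inactive = the rest, inconclusive results apart.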 The full list was thinned out, with actives kept by preference.

Regarding `O=C(Nc1c[nH]c2ccccc12)NC1CCCC1`, the relative growth was 103% (inactive). Also, under “measured here: growth at 30 °C”, the relative growth turned out to be 62.5%.

In the case of `CC1CCCCN1C(=O)c1ccc(Br)cc1` (centres undefined), the relative growth was 99.9% (inactive). The relative growth (measured here: growth at 30 °C) came to 91.1%.

In the case of `CCOC(=O)CCSc1ccccn1`, the relative growth is 0.28% (active). Also, the relative growth (measured here: growth at 30 °C) was -0.27%.

`CC(=O)Oc1cccc2c1C(=O)C=CC2=O`: the relative growth is 2.55% (active). Besides, the relative growth (measured here: growth at 30 °C) is 1.59%.

As to `Cc1ccccc1OCc1nc(C#N)c(NC(C)c2ccccc2)o1` (centres undefined), the relative growth is 82.4% (inactive). Moreover, the relative growth (measured here: growth at 30 °C) amounted to 79.9%.

Regarding `Cc1ccc(-c2nc3ccccn3c2Nc2c(C)cccc2C)o1`, the relative growth was 1.59% (active). The relative growth (measured here: growth at 30 °C) was 1.66%.

Take `O=C(N/C=C/c1ccsc1)Nc1cc(C(F)(F)F)cc(C(F)(F)F)c1`: the relative growth is -2.07% (active). For the same compound, the relative growth (measured here: growth at 30 °C) was -0.58%.

In the case of `CC1CCCCN1S(=O)(=O)CCNC(=O)c1ccccc1` (centres undefined), the relative growth was 85.7% (inactive). The relative growth (measured here: growth at 30 °C) is 88.4%.

Turning to `CC1CC(C)CN(C(=O)C(C)n2sc3ccccc3c2=O)C1` (centres undefined), the relative growth is 120% (inactive). The relative growth (measured here: growth at 30 °C) amounted to 95.8%.

Regarding `CCOC(=O)N1CCN(CC(=O)NCCc2ccc(Cl)cc2Cl)CC1`, the relative growth was 90.9% (inactive). The relative growth (measured here: growth at 30 °C) was 81.3%.

Consider `Cc1cc(C)c(NC(=O)CSC2=NN3CCCC(=O)N=C3S2)c(C)c1`, for which the relative growth was 95% (inactive). The relative growth (measured here: growth at 30 °C) was determined as 89%.

As for `CNC(=O)C1CCN(S(=O)(=O)c2c(C)noc2/C=C/c2cccc(C)c2)CC1`, the relative growth is 107% (inactive). Also, the relative growth (measured here: growth at 30 °C) amounted to 81.4%.

In the case of `CCOC(=O)c1c(NC(=O)C(F)(F)F)sc2c1CCCC2`, the relative growth is 101% (inactive). In addition, the relative growth (measured here: growth at 30 °C) is 93.2%.

As to `O=C(NCCSc1ccccc1)c1cccnc1Oc1ccccc1`, the relative growth was 115% (inactive). In addition, the relative growth (measured here: growth at 30 °C) was found to be 76.2%.

For the compound `COc1ccc(-c2nn(C)c3sc(C(=O)NCCN4CCN(c5ccccc5F)CC4)cc23)cc1OC`, the relative growth was 82.7% (inactive). Besides, under “measured here: growth at 30 °C”, the relative growth worked out at 76.9%.

In the case of `CCn1c(CCl)nc2cc(C(=O)O)ccc21`, the relative growth is 119% (inactive). The relative growth (measured here: growth at 30 °C) was 82.3%.

In the case of `CN(C)c1ccc(Nc2nc3ccccc3nc2NS(=O)(=O)c2cccs2)cc1`, the relative growth is 105% (inactive). Where the note is “measured here: growth at 30 °C”, the relative growth amounted to 95.9%.

For the compound `CCOC(=O)CN1C(=O)S/C(=C\c2ccc(-c3ccc(Cl)cc3Cl)o2)C1=O`, the relative growth was 89.9% (inactive). The relative growth (measured here: growth at 30 °C) was 87%.

As to `N#Cc1ccc(OCC(=O)N=Nc2[nH]c(N)c3ccccc23)cc1`, the relative growth was 104% (inactive). The relative growth (measured here: growth at 30 °C) was 101%.

As for `CCOC(=O)CSc1ccccn1`, the relative growth is 94.9% (inactive). The relative growth (measured here: growth at 30 °C) amounted to 101%.

Turning to `CC(=O)Nc1nc(C)c(Cc2ccccc2)c(=O)[nH]1`, the relative growth was 106% (inactive). Also, the relative growth (measured here: growth at 30 °C) was 86.1%.

In the case of `COc1ccc(N=C2SCCCN2C(=O)C2CCCC2)cc1OC`, the relative growth is 94.4% (inactive). Moreover, where the note is “measured here: growth at 30 °C”, the relative growth amounted to 86%.

In the case of `COc1ccccc1CNC(=O)CNC1CCCCC1`, the relative growth is 96.2% (inactive). Besides, for the setting “measured here: growth at 30 °C”, the relative growth worked out at 90%.

`CC(C)Oc1ccc(C(=O)Nc2ccnn2C2CCCCC2)cc1`: the relative growth was 105% (inactive). Where the note is “measured here: growth at 30 °C”, the relative growth came out at 98.1%.

On to `N#C/C(=C\c1ccc(-c2ccc(S(=O)(=O)N3CCOCC3)cc2)o1)S(=O)(=O)c1ccc(Br)cc1`, for which the relative growth was 87.4% (inactive). Besides, the relative growth (measured here: growth at 30 °C) came to 90.9%.

As for `COC(=O)CN1C(=O)CSc2ccc(S(=O)(=O)Nc3cc(C)ccc3C)cc21`, the relative growth is 112% (inactive). Further, under “measured here: growth at 30 °C”, the relative growth was found to be 94%.

Consider `CC(Oc1ccccc1)C(=O)N[C@@H]1C(=O)N2[C@@H]1SC(C)(C)[C@@H]2C(=O)O` (some centres undefined), for which the relative growth is -1.13% (active). For the same compound, under “measured here: growth at 30 °C”, the relative growth was -0.8%.

For the compound `CC(=O)Oc1ccc2occ(C(=O)c3cc4ccccc4o3)c2c1`, the relative growth is 89.3% (inactive). In addition, the relative growth (measured here: growth at 30 °C) amounted to 86.2%.

Take `C=CCn1c(SCC(=O)Nc2sc(C(=O)OC)c(C)c2C(=O)OC)nc2ccccc21`: the relative growth is 103% (inactive). Besides, the relative growth (measured here: growth at 30 °C) stood at 90.4%.

On to `Cc1cc(C)cc(NS(=O)(=O)c2ccc3c(c2)CC(=O)N3)c1`, for which the relative growth was 96.8% (inactive). For the same compound, the relative growth (measured here: growth at 30 °C) stood at 77%.

Turning to `FC(F)(F)c1cc(-c2ccc(Br)cc2)n[nH]1`, the relative growth was 8.64% (active). The relative growth (measured here: growth at 30 °C) was 4.24%.

For `c1ccc(NC2CCCCC2)cc1`, the relative growth was 104% (inactive). Besides, under “measured here: growth at 30 °C”, the relative growth was 103%.

With `O=C(CSc1ccccn1)Nc1cc(C(F)(F)F)cc(C(F)(F)F)c1`, the relative growth was 112% (inactive). Besides, the relative growth (measured here: growth at 30 °C) is 86.3%.

On to `Cc1ccc(Nc2nc3ccccc3nc2-n2nc(C)cc2C)c(Cl)c1`, for which the relative growth was 102% (inactive). Besides, the relative growth (measured here: growth at 30 °C) was 86.6%.

For the compound `CC1Cc2ccccc2N1c1ccc2ccccc2n1` (centres undefined), the relative growth was 94.3% (inactive). The relative growth (measured here: growth at 30 °C) came to 99.6%.

`Cc1c2cn[nH]c(=O)c2c(C)n1Cc1ccccc1`: the relative growth was 88.3% (inactive). Also, the relative growth (measured here: growth at 30 °C) came out at 75.2%.

In the case of `CC1CCCCN1S(=O)(=O)c1ccc(I)cc1` (centres undefined), the relative growth was 103% (inactive). Also, the relative growth (measured here: growth at 30 °C) turned out to be 105%.

On to `CCN1CCN(C(=O)N[C@@H](C(=O)N[C@@H]2C(=O)N3C(C(=O)O)=C(CSc4nnnn4C)CS[C@H]23)c2ccc(O)cc2)C(=O)C1=O`, for which the relative growth was -0.62% (active). Also, for the setting “measured here: growth at 30 °C”, the relative growth was -0.46%.

As for `CC(Sc1ncnc2ccccc12)C(=O)Nc1cccc(C(F)(F)F)c1` (centres undefined), the relative growth is 115% (inactive). Besides, for the setting “measured here: growth at 30 °C”, the relative growth stood at 80.8%.

With `O=C(Sc1nc(-c2ccccc2)c(-c2ccccc2)[nH]1)c1cccs1`, the relative growth was 84.6% (inactive). Also, the relative growth (measured here: growth at 30 °C) was found to be 74.2%.

For `COC(=O)c1ccccc1NC(=O)CSc1ccccn1`, the relative growth is 93.1% (inactive). The relative growth (measured here: growth at 30 °C) worked out at 93.2%.

Take `N#C/C(=C\c1ccccc1F)c1ccccc1`: the relative growth was 110% (inactive). Also, the relative growth (measured here: growth at 30 °C) came to 92.3%.
